We go through one sequence from paper PMC7862700, “An all-to-all approach to the identification of sequence-specific readers for epigenetic DNA modifications on cytosine”.

Experiment in all cases: DAPPL (digital affinity profiling via proximity ligation, sequencing); 10 mM Tris-HCl pH 7.5, 50 mM NaCl, 1 mM DTT, 4% glycerol, room temperature, 30 min; GST-TFs on glutathione beads, 16-mer random dsDNA library, 0.1% formaldehyde crosslink after washing; high values mean tight binding
One test concerns the target T1, FEV (Homo sapiens, UniProt Q99581 1-238).
T1 sequence: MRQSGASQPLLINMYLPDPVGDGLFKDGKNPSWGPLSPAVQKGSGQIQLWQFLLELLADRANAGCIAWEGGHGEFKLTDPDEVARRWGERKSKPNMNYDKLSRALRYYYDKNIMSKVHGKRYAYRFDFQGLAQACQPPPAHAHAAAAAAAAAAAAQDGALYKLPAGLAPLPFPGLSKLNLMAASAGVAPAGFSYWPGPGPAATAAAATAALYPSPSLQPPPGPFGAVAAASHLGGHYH
The following applies: protein: recombinant; tags: N-terminal GST; dsDNA, one strand shown. A digest of the protocol:
(§1)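 Binding signal is each hexamer's read frequency for a factor divided by its frequency in the tag-only sample. The factors were GST-fused human transcription factors from yeast, captured on glutathione beads, DNA-barcoded and pooled with that sample. Pools were incubated with 200 nmole of a random double-stranded 16-mer DNA library in Tris/NaCl/DTT/glycerol buffer at room temperature for 30 min, then washed, crosslinked with 0.1% formaldehyde, proximity-ligated with BsaI/T4 ligase (1 h, 37 °C), PCR-amplified and sequenced on an Illumina NextSeq500.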

For another test, the target named is ETV5 (Homo sapiens, UniProt P41161 1-510). The following applies: protein: recombinant; tags: N-terminal GST; dsDNA, one strand shown. In outline:
as §1

The target of another test is HSF1 (Homo sapiens, UniProt Q00613 1-529). To be noted: protein: recombinant; tags: N-terminal GST; chain copies: 3; dsDNA, one strand shown. In outline:
as §1

The target in a further test is T2, SPIC (Homo sapiens, UniProt Q8N5J4 1-248).
T2 sequence: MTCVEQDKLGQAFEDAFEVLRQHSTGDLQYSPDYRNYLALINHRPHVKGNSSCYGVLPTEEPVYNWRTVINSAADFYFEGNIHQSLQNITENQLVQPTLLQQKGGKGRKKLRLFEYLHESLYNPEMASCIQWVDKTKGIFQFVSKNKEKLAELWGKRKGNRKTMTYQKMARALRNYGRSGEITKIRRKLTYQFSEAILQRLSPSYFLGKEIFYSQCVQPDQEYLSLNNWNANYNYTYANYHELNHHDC
To be noted: protein: recombinant; tags: N-terminal GST; dsDNA, one strand shown. In outline:
as §1

For another test, the target named is ELF4 (Homo sapiens, UniProt Q99607 1-663). To be noted: protein: recombinant; tags: N-terminal GST; dsDNA, one strand shown. In outline: as §1
Sequence of ELF4 (Q99607 whole entry): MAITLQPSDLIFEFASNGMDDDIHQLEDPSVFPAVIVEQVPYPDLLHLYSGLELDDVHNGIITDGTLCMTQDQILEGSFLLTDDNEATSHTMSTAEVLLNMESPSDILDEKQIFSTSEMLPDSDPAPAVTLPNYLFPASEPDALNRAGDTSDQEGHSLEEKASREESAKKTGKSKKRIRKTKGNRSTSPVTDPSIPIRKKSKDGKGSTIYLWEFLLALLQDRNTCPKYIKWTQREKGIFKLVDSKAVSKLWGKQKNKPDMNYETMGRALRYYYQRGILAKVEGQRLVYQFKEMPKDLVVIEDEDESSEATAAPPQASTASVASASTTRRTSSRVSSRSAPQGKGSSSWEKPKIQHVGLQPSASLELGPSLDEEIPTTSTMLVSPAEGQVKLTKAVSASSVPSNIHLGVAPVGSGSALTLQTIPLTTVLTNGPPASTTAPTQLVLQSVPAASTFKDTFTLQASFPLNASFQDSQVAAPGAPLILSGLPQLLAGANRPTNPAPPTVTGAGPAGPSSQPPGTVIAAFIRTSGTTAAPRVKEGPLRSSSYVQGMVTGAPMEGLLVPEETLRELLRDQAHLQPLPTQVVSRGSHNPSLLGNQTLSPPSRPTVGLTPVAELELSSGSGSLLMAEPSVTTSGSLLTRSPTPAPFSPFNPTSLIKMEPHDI
A further test concerns the target T3, ELK4 (Homo sapiens, UniProt P28324-2 1-405).
T3 sequence: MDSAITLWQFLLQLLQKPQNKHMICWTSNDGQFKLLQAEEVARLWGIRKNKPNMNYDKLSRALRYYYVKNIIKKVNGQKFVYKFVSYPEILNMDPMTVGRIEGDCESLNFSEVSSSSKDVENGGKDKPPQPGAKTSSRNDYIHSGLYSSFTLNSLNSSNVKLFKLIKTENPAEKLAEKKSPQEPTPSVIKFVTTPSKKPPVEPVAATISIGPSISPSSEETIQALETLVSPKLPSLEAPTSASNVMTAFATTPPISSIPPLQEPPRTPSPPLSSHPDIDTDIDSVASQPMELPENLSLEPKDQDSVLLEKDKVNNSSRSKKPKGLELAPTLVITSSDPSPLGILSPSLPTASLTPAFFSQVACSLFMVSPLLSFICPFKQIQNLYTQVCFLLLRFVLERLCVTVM
To be noted: protein: recombinant; tags: N-terminal GST; dsDNA, one strand shown. A digest of the protocol: as §1

Another test concerns the target T4, ETV2 (Homo sapiens, UniProt O00321 1-342).
T4 sequence: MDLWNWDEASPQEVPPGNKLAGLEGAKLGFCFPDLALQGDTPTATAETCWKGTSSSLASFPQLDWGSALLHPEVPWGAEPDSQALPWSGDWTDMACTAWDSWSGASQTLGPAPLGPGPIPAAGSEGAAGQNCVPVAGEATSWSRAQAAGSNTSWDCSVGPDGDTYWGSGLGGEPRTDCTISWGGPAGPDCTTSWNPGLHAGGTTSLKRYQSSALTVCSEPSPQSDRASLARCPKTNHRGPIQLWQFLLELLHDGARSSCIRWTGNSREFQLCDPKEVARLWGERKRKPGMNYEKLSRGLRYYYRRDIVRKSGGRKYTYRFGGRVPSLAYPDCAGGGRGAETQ
The following applies: protein: recombinant; tags: N-terminal GST; dsDNA, one strand shown. In outline:
as §1

A further test has as its target T5, ELF3 (Homo sapiens, UniProt P78545 1-371).
T5 sequence: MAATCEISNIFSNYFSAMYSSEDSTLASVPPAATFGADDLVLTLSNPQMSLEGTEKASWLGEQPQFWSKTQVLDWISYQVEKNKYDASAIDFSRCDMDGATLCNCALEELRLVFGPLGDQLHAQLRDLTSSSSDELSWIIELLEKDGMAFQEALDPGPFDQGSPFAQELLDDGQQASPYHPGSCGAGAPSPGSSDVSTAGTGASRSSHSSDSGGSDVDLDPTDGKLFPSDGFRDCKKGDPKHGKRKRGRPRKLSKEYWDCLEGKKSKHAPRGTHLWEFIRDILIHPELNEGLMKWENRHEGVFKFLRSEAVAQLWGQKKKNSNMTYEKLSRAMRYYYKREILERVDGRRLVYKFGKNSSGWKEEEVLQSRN
To be noted: protein: recombinant; tags: N-terminal GST; dsDNA, one strand shown. In outline: as §1

The target of a further test is CRX (Homo sapiens, UniProt O43186 1-299). To be noted: protein: recombinant; tags: N-terminal GST; dsDNA, one strand shown. A digest of the protocol: as §1
Sequence of CRX (O43186 whole entry): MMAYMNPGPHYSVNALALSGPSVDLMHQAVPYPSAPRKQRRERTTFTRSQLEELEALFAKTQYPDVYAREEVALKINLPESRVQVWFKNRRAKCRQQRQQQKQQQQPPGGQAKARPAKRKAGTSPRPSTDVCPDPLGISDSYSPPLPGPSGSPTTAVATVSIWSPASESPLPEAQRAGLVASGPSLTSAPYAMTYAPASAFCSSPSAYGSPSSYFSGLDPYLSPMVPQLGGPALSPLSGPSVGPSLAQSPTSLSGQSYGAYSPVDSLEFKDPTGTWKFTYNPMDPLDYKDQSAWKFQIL
The target of another test is ETV1 (Homo sapiens, UniProt P50549 1-477). To be noted: protein: recombinant; tags: N-terminal GST; dsDNA, one strand shown. A digest of the protocol:
as §1

The target of the next test is T6, ERF (Homo sapiens, UniProt P50548 1-548).
T6 sequence: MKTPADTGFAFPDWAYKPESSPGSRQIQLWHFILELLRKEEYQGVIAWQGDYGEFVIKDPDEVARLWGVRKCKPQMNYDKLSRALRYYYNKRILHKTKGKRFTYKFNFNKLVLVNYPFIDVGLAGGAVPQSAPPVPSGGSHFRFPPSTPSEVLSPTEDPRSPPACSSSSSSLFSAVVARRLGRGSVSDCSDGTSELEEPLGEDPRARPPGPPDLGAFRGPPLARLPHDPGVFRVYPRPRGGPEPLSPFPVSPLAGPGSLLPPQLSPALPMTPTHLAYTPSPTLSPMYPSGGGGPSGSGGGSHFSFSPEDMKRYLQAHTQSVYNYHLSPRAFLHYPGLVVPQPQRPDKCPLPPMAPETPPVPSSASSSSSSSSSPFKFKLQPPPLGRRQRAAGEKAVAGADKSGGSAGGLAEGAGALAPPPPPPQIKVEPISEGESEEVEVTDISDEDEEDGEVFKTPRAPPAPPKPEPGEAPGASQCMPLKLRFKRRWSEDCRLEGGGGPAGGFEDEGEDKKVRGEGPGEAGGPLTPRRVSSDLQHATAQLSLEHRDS
The following applies: protein: recombinant; tags: N-terminal GST; dsDNA, one strand shown. A digest of the protocol: as §1

The next test addresses T7, ETV3L (Homo sapiens, UniProt Q6ZN32 1-361).
T7 sequence: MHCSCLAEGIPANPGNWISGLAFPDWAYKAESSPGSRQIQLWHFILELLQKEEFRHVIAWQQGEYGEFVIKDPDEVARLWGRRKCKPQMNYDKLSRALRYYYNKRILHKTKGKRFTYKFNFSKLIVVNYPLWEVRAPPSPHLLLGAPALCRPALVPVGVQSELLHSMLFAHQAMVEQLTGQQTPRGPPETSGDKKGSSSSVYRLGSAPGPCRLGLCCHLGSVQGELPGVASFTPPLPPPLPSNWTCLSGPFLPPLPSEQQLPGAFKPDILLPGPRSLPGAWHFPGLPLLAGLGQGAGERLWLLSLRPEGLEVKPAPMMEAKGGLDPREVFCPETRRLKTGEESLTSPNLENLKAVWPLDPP
The following applies: protein: recombinant; tags: N-terminal GST; dsDNA, one strand shown. In outline: as §1

In another test the target is T8, ETS2 (Homo sapiens, UniProt P15036 1-469).
T8 sequence: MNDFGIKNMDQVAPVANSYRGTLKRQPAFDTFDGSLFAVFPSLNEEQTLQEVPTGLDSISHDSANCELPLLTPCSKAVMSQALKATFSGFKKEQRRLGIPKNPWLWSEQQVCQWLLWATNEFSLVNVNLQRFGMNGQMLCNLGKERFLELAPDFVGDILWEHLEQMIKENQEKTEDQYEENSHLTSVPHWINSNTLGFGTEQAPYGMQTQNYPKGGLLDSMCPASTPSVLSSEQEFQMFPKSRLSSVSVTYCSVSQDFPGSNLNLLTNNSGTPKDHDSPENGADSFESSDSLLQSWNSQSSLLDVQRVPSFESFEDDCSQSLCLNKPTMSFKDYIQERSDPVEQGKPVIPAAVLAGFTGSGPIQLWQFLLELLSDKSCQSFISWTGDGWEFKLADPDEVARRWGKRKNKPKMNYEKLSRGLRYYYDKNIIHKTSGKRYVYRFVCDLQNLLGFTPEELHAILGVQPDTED
To be noted: protein: recombinant; tags: N-terminal GST; dsDNA, one strand shown. A digest of the protocol: as §1

A further test addresses T9, SPDEF (Homo sapiens, UniProt O95238 1-335).
T9 sequence: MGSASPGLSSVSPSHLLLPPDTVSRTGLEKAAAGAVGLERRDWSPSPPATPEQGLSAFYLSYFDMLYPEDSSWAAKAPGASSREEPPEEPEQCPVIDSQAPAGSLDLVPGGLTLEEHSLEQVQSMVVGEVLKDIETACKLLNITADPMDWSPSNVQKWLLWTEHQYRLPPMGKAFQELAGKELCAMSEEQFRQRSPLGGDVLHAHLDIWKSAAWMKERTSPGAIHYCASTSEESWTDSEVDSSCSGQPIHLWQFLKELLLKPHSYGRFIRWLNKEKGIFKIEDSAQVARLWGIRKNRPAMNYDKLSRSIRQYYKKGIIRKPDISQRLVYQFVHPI
The following applies: protein: recombinant; tags: N-terminal GST; dsDNA, one strand shown. In outline: as §1

For another test, the target named is T10, ETV7 (Homo sapiens, UniProt Q9Y603 1-341).
T10 sequence: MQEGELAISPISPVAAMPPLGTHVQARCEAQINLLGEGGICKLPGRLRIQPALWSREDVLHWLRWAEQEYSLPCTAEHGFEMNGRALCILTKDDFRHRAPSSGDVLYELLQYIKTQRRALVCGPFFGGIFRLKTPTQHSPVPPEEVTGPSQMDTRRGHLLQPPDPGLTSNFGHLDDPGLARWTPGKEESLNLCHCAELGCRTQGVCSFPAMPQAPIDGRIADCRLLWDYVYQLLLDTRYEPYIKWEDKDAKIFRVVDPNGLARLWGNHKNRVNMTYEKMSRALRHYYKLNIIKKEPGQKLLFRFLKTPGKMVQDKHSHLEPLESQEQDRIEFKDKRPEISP
To be noted: protein: recombinant; tags: N-terminal GST; dsDNA, one strand shown. A digest of the protocol: as §1

In another test the target is T11, ELF5 (Homo sapiens, UniProt Q9UKW6-2 1-255).
T11 sequence: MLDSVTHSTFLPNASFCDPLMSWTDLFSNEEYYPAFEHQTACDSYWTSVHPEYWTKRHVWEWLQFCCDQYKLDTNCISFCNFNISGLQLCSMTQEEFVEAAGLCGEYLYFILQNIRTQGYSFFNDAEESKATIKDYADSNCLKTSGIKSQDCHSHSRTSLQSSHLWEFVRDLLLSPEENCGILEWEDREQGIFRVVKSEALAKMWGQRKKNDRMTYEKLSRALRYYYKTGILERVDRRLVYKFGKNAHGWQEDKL
The following applies: protein: recombinant; tags: N-terminal GST; dsDNA, one strand shown. A digest of the protocol: as §1

The target in another test is T12, ETV3 (Homo sapiens, UniProt P41162-2 1-143).
T12 sequence: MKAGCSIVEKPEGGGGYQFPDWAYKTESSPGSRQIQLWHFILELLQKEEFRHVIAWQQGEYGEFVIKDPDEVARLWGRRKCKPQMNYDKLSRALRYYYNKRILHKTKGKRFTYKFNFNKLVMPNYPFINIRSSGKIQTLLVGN
To be noted: protein: recombinant; tags: N-terminal GST; dsDNA, one strand shown. In outline:
as §1

The next test addresses ETV6 (Homo sapiens, UniProt P41212 1-452). To be noted: protein: recombinant; tags: N-terminal GST; dsDNA, one strand shown. In outline:
as §1

Sequence of ETV5 (P41161 whole entry): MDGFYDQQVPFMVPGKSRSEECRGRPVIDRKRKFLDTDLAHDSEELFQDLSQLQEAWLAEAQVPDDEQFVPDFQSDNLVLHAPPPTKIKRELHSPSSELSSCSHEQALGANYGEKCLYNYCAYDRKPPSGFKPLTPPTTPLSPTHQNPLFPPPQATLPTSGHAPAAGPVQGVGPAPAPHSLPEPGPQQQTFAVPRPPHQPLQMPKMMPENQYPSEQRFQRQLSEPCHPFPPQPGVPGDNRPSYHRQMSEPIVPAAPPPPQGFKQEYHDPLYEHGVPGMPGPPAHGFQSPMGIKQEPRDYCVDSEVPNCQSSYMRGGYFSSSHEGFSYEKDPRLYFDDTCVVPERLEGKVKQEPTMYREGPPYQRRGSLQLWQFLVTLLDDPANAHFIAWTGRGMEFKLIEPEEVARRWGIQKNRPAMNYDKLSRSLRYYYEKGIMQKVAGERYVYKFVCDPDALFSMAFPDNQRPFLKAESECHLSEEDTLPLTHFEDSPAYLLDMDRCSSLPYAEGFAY
Sequence of ETV6 (P41212 whole entry): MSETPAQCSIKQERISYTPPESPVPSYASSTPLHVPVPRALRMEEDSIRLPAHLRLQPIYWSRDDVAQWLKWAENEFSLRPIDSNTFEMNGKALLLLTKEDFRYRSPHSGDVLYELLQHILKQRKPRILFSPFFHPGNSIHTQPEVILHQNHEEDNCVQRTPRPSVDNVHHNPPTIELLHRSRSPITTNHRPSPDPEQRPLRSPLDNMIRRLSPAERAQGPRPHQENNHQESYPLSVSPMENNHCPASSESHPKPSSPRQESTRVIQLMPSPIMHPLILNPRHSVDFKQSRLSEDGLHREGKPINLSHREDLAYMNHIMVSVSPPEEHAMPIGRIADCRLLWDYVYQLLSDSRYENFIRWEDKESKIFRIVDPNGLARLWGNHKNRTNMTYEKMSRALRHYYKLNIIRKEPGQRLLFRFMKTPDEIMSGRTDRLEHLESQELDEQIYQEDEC
Sequence of ETV1 (P50549 whole entry): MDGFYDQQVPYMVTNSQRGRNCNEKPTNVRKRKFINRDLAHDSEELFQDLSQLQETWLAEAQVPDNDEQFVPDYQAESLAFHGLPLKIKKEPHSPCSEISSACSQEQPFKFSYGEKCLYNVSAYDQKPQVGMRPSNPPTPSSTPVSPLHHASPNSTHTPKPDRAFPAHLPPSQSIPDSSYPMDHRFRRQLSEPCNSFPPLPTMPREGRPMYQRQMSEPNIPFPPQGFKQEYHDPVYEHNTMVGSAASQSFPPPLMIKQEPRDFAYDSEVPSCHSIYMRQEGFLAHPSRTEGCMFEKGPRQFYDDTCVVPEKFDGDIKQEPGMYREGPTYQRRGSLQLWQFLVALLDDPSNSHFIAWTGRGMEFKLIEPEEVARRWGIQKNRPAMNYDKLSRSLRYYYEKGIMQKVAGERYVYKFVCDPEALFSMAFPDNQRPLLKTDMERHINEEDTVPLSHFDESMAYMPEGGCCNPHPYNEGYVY
Sequence of HSF1 (Q00613 whole entry): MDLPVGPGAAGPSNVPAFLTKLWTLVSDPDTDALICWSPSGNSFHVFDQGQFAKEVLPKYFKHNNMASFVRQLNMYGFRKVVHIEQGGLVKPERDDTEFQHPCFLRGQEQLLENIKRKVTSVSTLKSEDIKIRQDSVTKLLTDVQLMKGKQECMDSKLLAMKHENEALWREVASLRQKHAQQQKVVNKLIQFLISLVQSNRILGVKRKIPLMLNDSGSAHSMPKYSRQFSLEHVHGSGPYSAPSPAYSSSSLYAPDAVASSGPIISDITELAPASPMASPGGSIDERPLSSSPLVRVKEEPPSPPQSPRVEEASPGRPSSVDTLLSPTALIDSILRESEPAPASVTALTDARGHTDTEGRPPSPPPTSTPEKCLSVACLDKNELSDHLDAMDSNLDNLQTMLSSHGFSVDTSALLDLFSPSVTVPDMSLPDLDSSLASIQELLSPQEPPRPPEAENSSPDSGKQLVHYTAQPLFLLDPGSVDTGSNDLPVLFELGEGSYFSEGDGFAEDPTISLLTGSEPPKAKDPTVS

Turning to AATAAA, the binding signal was 1.22 fold enrichment (6-mer frequency, TF over GST control) with FEV; 1.31 fold enrichment (6-mer frequency, TF over GST control) in the test with ETV5; 1.42 fold enrichment (6-mer frequency, TF over GST control) with HSF1; 1.26 fold enrichment (6-mer frequency, TF over GST control) with SPIC; 1.29 fold enrichment (6-mer frequency, TF over GST control) in the test with ELF4; 1.28 fold enrichment (6-mer frequency, TF over GST control) in the test with ELK4. In addition, the binding signal with ETV2 is 1.21 fold enrichment (6-mer frequency, TF over GST control); with ELF3, 1.31 fold enrichment (6-mer frequency, TF over GST control); with CRX, 1.57 fold enrichment (6-mer frequency, TF over GST control); in the test with ETV1, 1.23 fold enrichment (6-mer frequency, TF over GST control); with ERF, 1.29 fold enrichment (6-mer frequency, TF over GST control); with ETV3L, 1.29 fold enrichment (6-mer frequency, TF over GST control). The binding signal with ETS2 was 1.31 fold enrichment (6-mer frequency, TF over GST control); with SPDEF, 1.22 fold enrichment (6-mer frequency, TF over GST control); with ETV7, 1.24 fold enrichment (6-mer frequency, TF over GST control); with ELF5, 1.2 fold enrichment (6-mer frequency, TF over GST control); with ETV3 it was 1.18 fold enrichment (6-mer frequency, TF over GST control); with ETV6 it was 1.34 fold enrichment (6-mer frequency, TF over GST control).
